In the assay the test system is Vero E6 infected with SARS-CoV-2. Kind of assay: inhibition of SARS-CoV-2 cytopathic effect; higher = more antiviral protection, active = above 15. The settings on record: 48 h.

The structures appear in SMILES notation. Values without a mark were called inactive.

As to `c1ccc(-c2ccc(CNc3nc(-c4ccccn4)nnc3-c3ccccc3)cc2)cc1`, the “inhibition of SARS-CoV-2 cytopathic effect” value (from here on “inhibition”) was 1.58% (1 nM); 0.74% (8.33 nM); -1.15% (100 nM); -4.89% (833.33 nM); -14.7% (10000 nM).
In the case of `CC(=O)Nc1nc2c(Oc3cc(-c4ccc(C(F)(F)F)cc4)ncn3)cccc2s1`, the “inhibition” value is 1.07% (1 nM); 0.66% (8.33 nM); 2.03% (100 nM); 2.31% (833.33 nM); 1.83% (10000 nM).
Turning to `CC(C)N[C@H]1CCn2c(=O)[nH]c3cccc(c32)[C@@H]1O` [zilpaterol], the “inhibition” value (1 nM) was 0.575%; the “inhibition” value (8.33 nM) is -0.6%; the “inhibition” value (100 nM) is -1.14%; the “inhibition” value (833.33 nM) was -1.59%; the “inhibition” value (10000 nM) was -2.51%.
On to `[N-]=[N+]=CC(=O)CC[C@H](N)C(=O)O` [6-diazo-5-oxo-L-norleucine], for which the “inhibition” value is 0.69% (1 nM); 0.78% (8.33 nM); 0.86% (100 nM); 0.6% (833.33 nM); -0.69% (10000 nM).
Turning to `COc1cc(OC)cc(-c2ccc3c(-c4ccc(F)cc4)n[nH]c3n2)c1`, the “inhibition” value was 12% (1 nM); -1.07% (8.33 nM); 2.95% (100 nM); 1.46% (833.33 nM); -0.11% (10000 nM).
The corresponding values for `Cc1ccc2nc(NCCN)c3ncc(C)n3c2c1` are -1.03%, -0.71%, -2.54%, 0.69% and -11.4%.
Regarding `CC(C)(C)NC(=O)[C@@H]1CN(Cc2cccnc2)CCN1C[C@@H](O)C[C@@H](Cc1ccccc1)C(=O)N[C@H]1c2ccccc2C[C@H]1O` [indinavir], the “inhibition” value is -3.73% (1 nM); -5.87% (8.33 nM); -9.09% (100 nM); -8.27% (833.33 nM); -10.5% (10000 nM).
Take `O=C1[C@H]2CCCC[C@H]2C(=O)N1CCCCN1CCN(c2nsc3ccccc23)CC1` [perospirone]: the “inhibition” value was -1.38% (1 nM); 3.93% (8.33 nM); 3.52% (100 nM); 3.58% (833.33 nM); -1.69% (10000 nM).
In the case of `O=C(Nc1ccc(Cl)cc1)Nc1ccc(Cl)c(Cl)c1` [triclocarban], the “inhibition” value is -2.22% (1 nM); -0.87% (8.33 nM); 0.35% (100 nM); -1.44% (833.33 nM); -0.6% (10000 nM).
As for `Nc1nc(=O)c2c([nH]1)NCC(CNc1ccc(C(=O)N[C@@H](CCC(=O)O)C(=O)O)cc1)N2C=O` (stereo not given in full) [leucovorin], the “inhibition” value was -3.4% (1 nM); -3.52% (8.33 nM); -0.89% (100 nM); 1.42% (833.33 nM); -0.745% (10000 nM).
For `CC(C)[C@H](N)C(=O)OCCOCn1cnc2c(=O)nc(N)[nH]c21` [valaciclovir], the “inhibition” value by setting is: (1 nM) 0.01%; (8.33 nM) 0.27%; (100 nM) 1.58%; (833.33 nM) 0.1%; (10000 nM) -2.93%.
On to `NC(=O)C(c1ccccc1)(c1ccc(F)cc1)c1ccc(F)cc1` [senicapoc], for which the “inhibition” value (1 nM) is -2.77%; the “inhibition” value (8.33 nM) was -1.48%; the “inhibition” value (100 nM) was -2.37%; the “inhibition” value (833.33 nM) was 0.14%; the “inhibition” value (10000 nM) was -0.54%.
As for `O=c1cc(N2CCOCC2)oc2c(-c3cccc4c3sc3ccccc34)cccc12`, the “inhibition” value reads like this: (1 nM) 1.01%; (8.33 nM) -0.44%; (100 nM) 0.05%; (833.33 nM) 8.27%; (10000 nM) 36.8% (active).
For `CN1CCN(Cc2ccc(-c3cnc4[nH]cc(-c5ccc6[nH]ccc6c5)c4c3)cc2)CC1`, the “inhibition” value is 1.32% (1 nM); 1.21% (8.33 nM); 3.09% (100 nM); 21.6% (active) (833.33 nM); -14.8% (10000 nM).
As for `Cc1[nH]c(=O)c(C#N)cc1-c1ccc2nccn2c1` [olprinone], the “inhibition” value by setting is: (1 nM) -2.15%; (8.33 nM) 1.36%; (100 nM) 0.52%; (833.33 nM) 0.56%; (10000 nM) -0.84%.
On to `Oc1ccc(Cl)cc1Cc1cc(Cl)ccc1O` [dichlorophen], for which the “inhibition” value is, setting by setting: (1 nM) -4.53%; (8.33 nM) 0.22%; (100 nM) -2.85%; (833.33 nM) -2.86%; (10000 nM) 1.46%.
Take `C=C1/C(=C\C=C2/CCC[C@]3(C)[C@@H]([C@H](C)OCCC(C)(C)O)CC[C@@H]23)C[C@@H](O)C[C@@H]1O` [maxacalcitol]: the “inhibition” value by setting is: (1 nM) 1.71%; (8.33 nM) 0.65%; (100 nM) -1.77%; (833.33 nM) 0.61%; (10000 nM) -0.56%.
For the compound `CCC[C@H](NC(=O)/C(C#N)=C/c1cccc(Br)n1)c1ccccc1`, the “inhibition” value was 1.89% (1 nM); 1.78% (8.33 nM); -0.09% (100 nM); 4.12% (833.33 nM); -5.9% (10000 nM).
In the case of `C[C@H](N)C(=O)N[C@@H](CCC(N)=O)C(=O)O` [dipeptamin], the “inhibition” value runs as follows: (1 nM) -0.51%; (8.33 nM) 1.67%; (100 nM) -0.9%; (833.33 nM) 0.75%; (10000 nM) 0.66%.
As for `OCc1ccc(O[C@@H]2O[C@H](CO)[C@@H](O)[C@H](O)[C@H]2O)cc1` [gastrodin], the “inhibition” value (1 nM) was -0.38%; the “inhibition” value (8.33 nM) was -2.3%; the “inhibition” value (100 nM) is -2.66%; the “inhibition” value (833.33 nM) is -2.37%; the “inhibition” value (10000 nM) is -4.3%.

Source of the values: the supplement of paper PMC13380429.
